Holding throughout (parameters): species or system human, MV4-11 + K-562 + COLO205 + SK-N-BE2 + OVCAR-8
One experiment relates to CSNK1A1. As to conditions: read-out: apparent Kd; compound concentrations: 100 nM and 1000 nM (sheet 'Samples'), CATDS: 7.6615483507767895E-2; n = 1.
A further experiment deals with CSNK1D. Conditions: read-out: apparent Kd, n = 1.
A further experiment relates to CSNK1E. Conditions: read-out: apparent Kd, n = 1.
The next experiment has as its system MAPK10. As to conditions: read-out: apparent Kd, compound concentrations: 100 nM and 1000 nM (sheet 'Samples'), n = 1.
Another experiment relates to MAPK14. As to conditions: read-out: apparent Kd, n = 1.
For another experiment, the system named is MAPK9. As to conditions: read-out: apparent Kd, compound concentrations: 100 nM and 1000 nM (sheet 'Samples'), n = 1.
A further experiment concerns MAPKAPK2. As to conditions: read-out: apparent Kd, n = 1.
The next experiment has as its system NLK. As to conditions: read-out: apparent Kd, compound concentrations: 100 nM and 1000 nM (sheet 'Samples'), n = 1.
The next experiment deals with PIP4K2C. As to conditions: read-out: apparent Kd; compound concentrations: 100 nM and 1000 nM (sheet 'Samples'), CATDS: 7.4110853975201799E-2; n = 1.
The next experiment has as its system DYRK1A. As to conditions: read-out: apparent Kd, compound concentrations: 100 nM and 1000 nM (sheet 'Samples'), n = 1.
Another experiment deals with LATS1. Conditions: read-out: apparent Kd; compound concentrations: 100 nM and 1000 nM (sheet 'Samples'), CATDS: 0.13446121771830499; n = 1.
In a further experiment the test system is NNT. Conditions: read-out: apparent Kd; compound concentrations: 100 nM and 1000 nM (sheet 'Samples'), CATDS: 0.14488734368084999; n = 1.
Another experiment deals with PKN2. As to conditions: read-out: apparent Kd; compound concentrations: 100 nM and 1000 nM (sheet 'Samples'), CATDS: 0.15546286258013101; n = 1.
The subject of another experiment is RPS6KB1. Conditions: read-out: apparent Kd; compound concentrations: 100 nM and 1000 nM (sheet 'Samples'), CATDS: 0.17749177686381501; n = 1.
Another experiment concerns CLK4. As to conditions: read-out: apparent Kd; compound concentrations: 100 nM and 1000 nM (sheet 'Samples'), CATDS: 0.20208548416979799; n = 1.
The next experiment deals with CSNK2A1;CSNK2A3. Conditions: read-out: apparent Kd; compound concentrations: 100 nM and 1000 nM (sheet 'Samples'), CATDS: 0.28521766566088902; n = 1.
In a further experiment the test system is CSNK2A2. Conditions: read-out: apparent Kd; compound concentrations: 100 nM and 1000 nM (sheet 'Samples'), CATDS: 0.32436684951211903; n = 1.
In the next experiment the test system is COX5A. As to conditions: read-out: apparent Kd; compound concentrations: 100 nM and 1000 nM (sheet 'Samples'), CATDS: 5.4646770087593201E-2; n = 1.
A further experiment concerns DDR1. As to conditions: read-out: apparent Kd; compound concentrations: 100 nM and 1000 nM (sheet 'Samples'), CATDS: 8.5854125332601505E-2; n = 1.
The test system of the next experiment is DDR2. As to conditions: read-out: apparent Kd; compound concentrations: 100 nM and 1000 nM (sheet 'Samples'), CATDS: 5.1047862039129102E-2; n = 1.
Another experiment concerns ILK. As to conditions: read-out: apparent Kd; compound concentrations: 100 nM and 1000 nM (sheet 'Samples'), CATDS: 4.86206826406465E-2; n = 1.
The subject of another experiment is JAK2. Conditions: read-out: apparent Kd; compound concentrations: 100 nM and 1000 nM (sheet 'Samples'), CATDS: 0.29618992494589602; n = 1.
For another experiment, the system named is MAPK8. As to conditions: read-out: apparent Kd; compound concentrations: 100 nM and 1000 nM (sheet 'Samples'), CATDS: 5.7180888411163297E-2; n = 1.
A further experiment deals with RIPK2. Conditions: read-out: apparent Kd; compound concentrations: 100 nM and 1000 nM (sheet 'Samples'), CATDS: 7.3862527968221903E-2; n = 1.
The mark [1] stands for this setting: compound concentrations:100 nM and 1000 nM (sheet 'Samples').

Where two headings read alike, the source gives them in different places.

In the case of `CN1CCC(n2cnc(-c3ccc(F)cc3)c2-c2ccnc(NC3CCNCC3)n2)CC1` [SB-229482], the potency estimated from few doses in the experiment on CSNK1A1 is 1760 nM; in the experiment with CSNK1D (compound concentrations: 100 nM and 1000 nM (sheet 'Samples'), CATDS: 0.231386526780439), 127 nM; in the experiment on CSNK1E (compound concentrations: 100 nM and 1000 nM (sheet 'Samples'), CATDS: 0.20184204641009601), 159 nM; in the experiment with MAPK10 (CATDS: 9.5737343662475993E-2) it was 810 nM; with MAPK14 (compound concentrations: 100 nM and 1000 nM (sheet 'Samples'), CATDS: 0.239197237832417), 121 nM; in the experiment on MAPK9 (CATDS: 0.10171878103733301), 682 nM. For the same molecule, the potency estimated from few doses with MAPKAPK2 (compound concentrations: 100 nM and 1000 nM (sheet 'Samples'), CATDS: 0.108564299414966) is 573 nM; in the experiment with NLK (CATDS: 8.6878607565958693E-2), 1100 nM; in the experiment on PIP4K2C it was 2040 nM.

Consider `Fc1ccc(-c2ncn(C3CCNCC3)c2-c2ccnc(Oc3ccc(F)c(F)c3)n2)cc1` [SB-253228], for which the potency estimated from few doses with CSNK1D (setting [1]) is 505 nM; in the experiment with CSNK1E (setting [1]), 1260 nM; in the experiment on MAPK14 (setting [1]), 395 nM; in the experiment with MAPKAPK2 (setting [1]), 125 nM.

Consider `CCc1nccc2c1nc(-c1nonc1N)n2CC` [SB-751148], for which the potency estimated from few doses in the experiment with CSNK1D (compound concentrations: 100 nM and 1000 nM (sheet 'Samples'), CATDS: 0.159181013373493) is 1090 nM; with CSNK1E (compound concentrations: 100 nM and 1000 nM (sheet 'Samples'), CATDS: 0.120883925571631), 1960 nM; with DYRK1A (CATDS: 0.124378507371426), 1830 nM; in the experiment with LATS1, 1530 nM; in the experiment with NNT, 1310 nM; with PKN2, 1140 nM. Moreover, the potency estimated from few doses with RPS6KB1 is 902 nM.

For `N=C1N=C(N)S/C1=C\c1ccc2ncccc2c1` [RO4509407-000], the potency estimated from few doses in the experiment on CLK4 is 1310 nM; in the experiment with CSNK2A1;CSNK2A3, 612 nM; in the experiment with CSNK2A2, 488 nM; in the experiment on DYRK1A (CATDS: 0.224085831089785) it was 1010 nM.

`Clc1ccc(-c2nn3ncccc3c2-c2ccnc(Nc3ccc4c(c3)OCCO4)n2)cc1` [GW829116X]: the potency estimated from few doses was 1390 nM in the experiment with COX5A; 637 nM in the experiment on CSNK1D (compound concentrations: 100 nM and 1000 nM (sheet 'Samples'), CATDS: 7.5632586412137201E-2); 1530 nM in the experiment with CSNK1E (compound concentrations: 100 nM and 1000 nM (sheet 'Samples'), CATDS: 5.2875216757628997E-2); 495 nM with DDR1; 1710 nM with DDR2; 2320 nM in the experiment with DYRK1A (CATDS: 4.6782776774364397E-2). Also, the potency estimated from few doses in the experiment on ILK is 2010 nM; with JAK2, 72.6 nM; in the experiment on MAPK10 (CATDS: 6.7537775874855099E-2), 815 nM; in the experiment with MAPK14 (compound concentrations: 100 nM and 1000 nM (sheet 'Samples'), CATDS: 7.0110586320851001E-2), 749 nM; with MAPK8, 1230 nM; with MAPK9 (CATDS: 0.15745137005687401), 177 nM. The potency estimated from few doses in the experiment on MAPKAPK2 (compound concentrations: 100 nM and 1000 nM (sheet 'Samples'), CATDS: 6.45632126081358E-2) was 904 nM; in the experiment with NLK (CATDS: 6.2213467797214997E-2), 988 nM; in the experiment on RIPK2, 670 nM.

The record behind these values is PMC11062922 (Nature Chemical Biology, 2023).
